IL-1B inflam inh: blocks inflammasome-driven IL-1 beta release | THP-1 LPS/ATP IL-1B secretion, AlphaLISA, 16 h; stronger effect = lower value | activity change, % at 57.5 µM | 360,000 tested, 4.7% active | AID 743279; in the data active = activity change below about -50%; inconclusive = mostly about -30% to -49%
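Secreted IL-1B measured by AlphaLISA bead assay after 16 h compound exposure of THP-1 cells; compounds (final up to 57.5 uM) added 1 h before LPS (250 ng/mL) and ATP (1.25 mM) stimulation; lower signal means less secretion.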
KB-3-1 cytotox: KB-3-1 parental cell cytotoxicity; 400,000 tested, 1.4% active; AID 1347075; Potency, µM (top dose mostly 46.1 µM), usual class: cytotoxic; KB-3-1 viability, CellTiter-Glo ATP luminescence, 72 h; note: potency is the fitted concentration of half-maximal effect; nearly all actives have a fitted effect of over 60% in size
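Cytotoxicity in the drug-sensitive parental line KB-3-1 was scored as loss of CellTiter-Glo luminescence following 72 h incubation with compound. Values come from curve fitting of normalized concentration-response data.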
HT1080 IDH1KD tx: toxicity to HT-1080 IDH1 knockdown cells (counter line). HT-1080 IDH1 knockdown viability, ATP luminescence, 48 h. Potency, µM (series often up to 46.1 µM), for inactives: at the highest dose activity, negative = toxicity, most hits filed as cytotoxic. 360,000 tested, 2% active;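 note: potency is the fitted concentration of half-maximal effect; 0% = DMSO wells and -100% = cell-free medium wells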
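% activity derives from luminescence (CellTiter-Glo), normalised to DMSO and no-cell wells. HT-1080-IDH1KD cells, 750/well, had 48 h compound exposure at 37 °C.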
KB-V1 cytotox: kills drug-selected multidrug resistant KB-V1 cells | AID 1347076 | KB-V1 MDR cells viability, CellTiter-Glo, 72 h | 400,000 tested, 3.4% active | Potency, µM (doses to about 46.1 µM), hits mostly cytotoxic; note: potency is the fitted concentration of half-maximal effect; nearly all actives have a fitted effect of over 60% in size
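Following 72 h at 37 degrees C with compound, KB-V1 cell viability was read by CellTiter-Glo luminescence, medium being phenol-red-free DMEM plus 10% FBS; concentration-response parameters came from normalized, curve-fitted qHTS data.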
HT1080-NT tox: kills 2HG-producing HT-1080-NT fibrosarcoma cells. 360,000 tested, 1.6% active. HT-1080-NT fibrosarcoma viability, CellTiter-Glo ATP luminescence, 48 h. Potency, µM (titrated, usually from 46.1 µM), without a hit: at the top dose activity, negative = less viability, hits mostly cytotoxic;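 note: NT is the 2HG producing partner of a matched IDH1 knockdown line; potency is the fitted concentration of half-maximal effect; 0% = DMSO-treated cells and -100% = media-only wells without cells; nearly all actives have a fitted effect of over 55% in size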
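Luminescent CellTiter-Glo readout after 48 hours of compound exposure at 37 degrees C defined viability of HT-1080-NT cells. Activity was normalized to DMSO wells and cell-free media wells; concentration-response curves were fitted and assigned curve classes.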
An asterisk follows results filed as active; i = inactive; ? = inconclusive; . = not tested or not shown; [ ] = remark or other dose. Hits are enriched below; roughly 8.8% of the tested compounds scored in any of these assays. Unless noted, calls come from the whole dose curve; as a rule, active = well fitted curve in the direction sought with a large enough effect; inconclusive = small, poorly fitted or top-dose-only effect, or another doubt; inactive = no such curve, though single readings can be large; an effect the other way counts as inactive or inconclusive. Unless noted, % is set by controls: 0 for no effect and ±100 for the full control effect.

SMILES	IL-1B inflam inh	KB-3-1 cytotox	HT1080 IDH1KD tx	KB-V1 cytotox	HT1080-NT tox
O=C(COc1ccccc1Cl)NC(=S)N1CCc2ccccc21	36.2	i	?	i	11.2µM*
NC(Cc1ccc(C(F)(F)F)cc1)c1csc(Nc2ccc(C(=O)NCCCO)cn2)n1 (stereo unspecified)	-23.1	?	?	i	?
CCc1ccc(Oc2nnnn2-c2ccc(C(N)=O)cc2)cc1	-12.4	i	-5.8%	i	13.1%
Cc1nnc(NCc2n[nH]c(=O)c3ccccc23)c2ccccc12	-101.2*	?	11.2µM*	i	15.8µM*
CCN1C(=O)C(CC(=O)Nc2ccc(F)cc2)N(Cc2ccco2)C1=S (stereo unspecified)	-4.4	i	-20.6%	?	-24.1%
Cc1cccc(CN2CCN(C(=O)CN(C)C(C)C(=O)Nc3ccc(C(N)=O)cc3)CC2)c1 (stereo unspecified)	-2.4	i	-1.1%	i	-1.4%
O=C(CCS(=O)(=O)Cc1ccc(Cl)cc1)NCCc1ccccc1	12.2	i	1.7%	i	8.8%
COc1ccc(-n2nnnc2S(=O)(=O)CC(=O)N2CCCCC2)cc1	-109.7*	20.6µM*	20.6µM*	?	20.6µM*
Cc1ccccc1OCC(=O)Nc1ccccc1N1CCCCC1	13.9	?	?	14.6µM*	-25.5%
CCCC1=Nc2cc(C(=O)N3CCCC3)ccc2Sc2ccc(C)cc21	11.6	i	?	?	-14.0%
O=C(/C=C/Nc1ccccc1)c1ccccc1	11.6	i	-13.7%	i	-12.4%
O=c1nc2n(-c3ccccc3F)c3ccccc3cc-2c(=O)[nH]1	.	i	.	?	.
c1cc2c(cc1C1CCCCC1)c1c3n2CCCNC3CCC1 (stereo unspecified)	-83.4*	18.4µM*	20.6µM*	?	16.4µM*
COc1ccc(-n2nnnc2C(c2ccccc2)N2CCN(C/C=C/c3ccccc3)CC2)cc1 (stereo unspecified)	-55.5*	i	?	?	?
COc1ccc(-n2nnnc2-c2cccc(OC)c2)cc1	101.7	1.03µM*	1.64µM*	1.16µM*	?
N#CC1=C(N)Oc2n[nH]c(-c3cccnc3)c2C1c1ccc([N+](=O)[O-])o1 (stereo unspecified)	-97.1*	i	?	i	?
c1ccc(-c2ccccc2OCCN2CCCC2)cc1	?	i	-1.5%	i	-3.1%
CC(C)c1ccc(NC(=O)c2ccc(-c3ccnn3C)c3ccoc23)cc1	15.3	i	18.4µM*	i	14.6µM*
COc1ccc(NC(=O)C2CCC(CNS(=O)(=O)c3ccc4c(c3)C(C)(C)C(=O)N4C)CC2)cc1 (stereo unspecified)	.	i	.	i	.
COc1cccc(C2(C)NC(=O)N(CC(=O)Nc3ccc(N4CCOCC4)cc3)C2=O)c1 (stereo unspecified)	4.4	i	11.2%	i	5.8%
O=C(NC(=S)N1CCN(Cc2ccc3c(c2)OCO3)CC1)c1cccc(Br)c1	-6.1	?	-18.6%	7.31µM*	-0.2%
CCN(C(=O)Cc1ccccc1OC)c1nnc(-c2ccncc2)s1	1.8	i	-5.3%	?	?
CN(C)S(=O)(=O)c1cccc(NC(=O)c2cc(-c3cccs3)nn2-c2cccc(Cl)c2)c1	0.0	9.2µM*	-8.4%	2.31µM*	-0.9%
CC(C)=C1SC(N2CCN(c3ccc(Cl)cc3)CC2)=NC1=O	-60.4*	i	3.7%	?	12.2%
CC1C(=O)N2CCCc3cc(NC(=O)C(=O)NCCCc4ccccc4)cc1c32 (stereo unspecified)	6.9	?	-19.2%	?	-8.1%
Cc1c(C(=O)NCc2ccco2)oc2c(F)cccc12	2.2	i	0.0%	i	-1.6%
Cc1ccc(C)c(N(C(=O)c2nsc(Cl)c2Cl)C(C(=O)NC2CCCC2)c2ccc(O)cc2)c1 (stereo unspecified)	-71.4*	20.6µM*	-16.5%	?	-24.2%
CCN(CCCNC(=O)c1cc2cc3cc(C)ccc3nc2s1)c1cccc(C)c1	.	i	.	i	.

High-throughput results as filed in PubChem.
